Measurements: PubChem BioAssay
A number with no mark means an inactive call. Some of the results follow. The source made the active and inactive calls.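 How the source made its calls, unless noted: active means inhibition above the average of all tested compounds plus 3 SD (cut at about 40% in these data); inactive means the rest.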

What was measured:
[1] = target: Bcl-2-like protein 1 (Homo sapiens) (UniProt Q07817); experiment: Bcl-xL BH3-peptide displacement, hit confirmation – biochemical, fluorescence polarization, counter-screen for MCL1 inhibitor project (AID 2166;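 active means inhibition above a cutoff equal to the mean inhibition of all tested compounds plus 3 SD, cut at about 30% in these data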); conditions: GST-Bcl-xL / FITC-Bim BH3 peptide FP binding; at 10.9 µM; hits give high values
[2] = target: Induced myeloid leukemia cell differentiation protein Mcl-1 (Homo sapiens) (UniProt Q07820); experiment: MCL1-BIM peptide interaction disruptors – biochemical, fluorescence polarization, triplicate, confirmation (AID 2168); conditions: GST-MCL1 / FITC-Bim-BH3 fluorescence polarization; at 10.9 µM; hits give high values;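 further: 0% = DMSO wells and 100% = unlabeled Bim-BH3 control peptide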
[3] = target: Lytic switch protein BZLF1 (Epstein-Barr virus (strain B95-8)) (UniProt P03206); experiment: blockers of Zta-ZRE DNA complex – biochemical, fluorescence polarization, triplicate, confirmation (AID 2361;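 active means mean inhibition across triplicate runs above the hit threshold derived for the original primary screen, cut at about 33% in these data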;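 further: 0% = Zta with DMSO and 100% = wells lacking Zta protein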); conditions: Zta-ZRE DNA binding, at 11.1 µM, hits give high values
[4] = tested on: Epstein-Barr virus nuclear antigen 1 (EBNA-1), Human herpesvirus 4; experiment: blockers of EBV EBNA-1 binding to DNA – biochemical, fluorescence polarization, counter-screen for ZTA inhibitor project (AID 2362; call rule not given here); conditions: EBNA-1 DNA binding, at 14.8 µM, hits give high values
[5] = target: Insulin-degrading enzyme (Homo sapiens) (UniProt P14735); experiment: cellular IDE Abeta-cleavage inhibition – fluorescence polarization, HEK cells, FAbetaB substrate, confirmation (AID 435028;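 active means mean inhibition across triplicate wells above the cutoff set by the earlier primary insulin-degrading enzyme screen, cut at about 16% in these data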;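 further: 0% = DMSO wells and 100% = 60 µM reference IDE inhibitor Ii1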); conditions: at 5.59 µM, hits give high values
[6] = HEK cell viability loss – luminescence, cytotoxicity control for IDE inhibitor project (AID 449730; in the data active means inhibition above about 22%;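 further: 0% = vehicle wells and 100% = reference cytotoxic drug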); conditions: HEK293 cytotoxicity, ATP luminescence; at 5.59 µM; hits give high values
[7] = target: Glutathione S-transferase omega-1 (Homo sapiens) (UniProt P78417); experiment: recombinant GSTO1 blockers, retest – biochemical, fluorescence polarization, triplicate, counter-screen for RBBP9 inhibitor project, confirmation (AID 2176;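 active means inhibition above the primary screen's cutoff, its mean inhibition plus 3 SD, cut at about 35% in these data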;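 further: loss of polarization as inhibitors block binding of rhodamine sulfonate ester activity probe; 0% = GSTO1 with DMSO and 100% = wells lacking GSTO1 enzyme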); conditions: recombinant GSTO1, probe fluorescence polarization; at 5.96 µM; hits give high values
[8] = target: Serine protease HTRA1 (Homo sapiens) (UniProt Q92743); experiment: confirming inhibition of human HTRA1 – biochemical, fluorescence polarization, confirmation (AID 540248;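 active means mean inhibition over three repeats above a set limit taken from the earlier primary screen, cut at about 37% in these data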;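 further: 0% = HTRA1 with DMSO and 100% = wells lacking HTRA1; inhibitors block probe binding so polarization drops and inhibition rises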); conditions: recombinant HTRA1, FP-rhodamine activity-based probe, at 5.96 µM, hits give high values
[9] = target: Nuclear receptor coactivator 3 (Homo sapiens) (UniProt Q9Y6Q9); experiment: NCOA3 GAL4-fusion reporter inhibition – cell-based, luminescence, quadruplicate, confirmation (AID 588792;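 active means mean inhibition over 43.08%, the solvent-only control mean plus 3 SD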;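 further: 0% = DMSO treated cells and 100% = gossypol at 36 µM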); conditions: HEK293 GAL4-SRC3 luciferase reporter, at 3.6 µM, hits give high values
[10] = tested on: transactivating tegument protein VP16 (Human herpesvirus 1), Gal4-VP16 luciferase reporter; experiment: repression of VP16-driven luciferase reporter – cell-based, luminescence, high throughput, counter-screen for SRC3 inhibitor project (AID 588794; in the data active means inhibition above about 30%); conditions: mammalian cells, at 3.6 µM, hits give high values
[11] = target: Nuclear receptor coactivator 1 (Homo sapiens) (UniProt Q15788); experiment: NCOA1 GAL4-fusion reporter inhibition – cell-based, luminescence, quadruplicate, confirmation (AID 588820;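 active means mean inhibition above 46.68%, the untreated control wells mean plus 3 SD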;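 further: 0% = DMSO wells and 100% = gossypol 36 µM treated wells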); conditions: HEK293 GAL4-SRC1 luciferase reporter, at 3.6 µM, hits give high values
[12] = repression of VP16-driven luciferase reporter – cell-based, luminescence, high throughput, counter-screen for SRC1 inhibitor project (AID 588824; in the data active means inhibition above about 25%); conditions: cell-based VP16 transactivation luciferase luminescence; at 3.6 µM; hits give high values
[13] = target: (Lyso)-N-acylphosphatidylethanolamine lipase (Mus musculus) (UniProt Q8VD66); experiment: mouse ABHD4 hydrolase blockers, triplicate – biochemical, fluorescence polarization, confirmation (AID 720658;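 active means mean inhibition across replicates above the hit cutoff set in the primary screen, cut at about 30% in these data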;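 further: 0% = wild-type ABHD4 with DMSO and 100% = catalytically dead S159A mutant with DMSO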); conditions: purified mABHD4, FP-Rh probe fluorescence polarization; at 8.92 µM; hits give high values
[14] = target: Protein-arginine deiminase type-4 (Homo sapiens) (UniProt Q9UM07); experiment: protein arginine deiminase 4 blockade, retest – biochemical, fluorescence polarization, confirmation (AID 488796;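 active means mean inhibition across replicates above the hit cutoff set by the earlier primary screen, cut at about 15% in these data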;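 further: inhibitors block active-site labeling by the probe so polarization falls; 0% = PAD4 with probe and DMSO and 100% = probe without PAD4 enzyme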); conditions: recombinant PAD4, RCA probe fluorescence polarization; at 6.36 µM; hits give high values
[15] = BSA probe fluorescence interference – biochemical, TAMRA-labeled BSA, counter-screen for TCR-CD3 interaction inhibitor project (AID 652035; in the data active means inhibition above about 23%;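 further: 0% = buffer low control and 100% = reference high control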); conditions: TAMRA-labeled BSA probe fluorescence counterscreen; at 9.4 µM; hits give high values
[16] = tested on: T-cell receptor (TCR)-CD3 interaction, human; experiment: blockers of TCR binding to CD3 – biochemical, fluorescence, TAMRA-labeled TCR probe, confirmation (AID 652036; in the data active means inhibition above about 19%); conditions: TAMRA-labeled TCR probe fluorescence binding assay; at 9.4 µM; hits give high values

Chain of Bcl-2-like protein 1 (Homo sapiens) (Q07817 whole entry, looked up): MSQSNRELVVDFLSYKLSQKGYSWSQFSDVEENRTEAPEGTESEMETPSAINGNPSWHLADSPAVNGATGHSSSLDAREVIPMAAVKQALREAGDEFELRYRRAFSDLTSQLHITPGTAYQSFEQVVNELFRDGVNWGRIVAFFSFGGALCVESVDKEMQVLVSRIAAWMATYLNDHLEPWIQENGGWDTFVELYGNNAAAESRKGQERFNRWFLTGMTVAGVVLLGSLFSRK
Chain of Glutathione S-transferase omega-1 (Homo sapiens) (P78417 whole entry, looked up): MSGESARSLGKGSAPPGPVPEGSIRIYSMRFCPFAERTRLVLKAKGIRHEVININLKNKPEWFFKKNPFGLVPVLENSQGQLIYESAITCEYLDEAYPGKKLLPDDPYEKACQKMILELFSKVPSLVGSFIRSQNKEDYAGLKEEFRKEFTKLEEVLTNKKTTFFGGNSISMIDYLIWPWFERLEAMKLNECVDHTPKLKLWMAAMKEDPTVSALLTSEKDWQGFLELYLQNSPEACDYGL
Chain of Induced myeloid leukemia cell differentiation protein Mcl-1 (Homo sapiens) (Q07820 whole entry, looked up): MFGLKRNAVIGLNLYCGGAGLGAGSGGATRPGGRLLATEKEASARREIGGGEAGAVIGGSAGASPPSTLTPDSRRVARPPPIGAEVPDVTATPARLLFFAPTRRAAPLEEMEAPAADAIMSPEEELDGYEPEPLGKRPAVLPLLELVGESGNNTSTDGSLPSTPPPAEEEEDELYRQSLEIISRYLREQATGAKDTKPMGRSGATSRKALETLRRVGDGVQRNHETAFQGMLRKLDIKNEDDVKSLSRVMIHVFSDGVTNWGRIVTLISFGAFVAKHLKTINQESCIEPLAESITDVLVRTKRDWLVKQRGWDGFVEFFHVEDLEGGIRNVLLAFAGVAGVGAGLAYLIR
Chain of Nuclear receptor coactivator 1 (Homo sapiens) (Q15788 whole entry, looked up, the tested form may be a part): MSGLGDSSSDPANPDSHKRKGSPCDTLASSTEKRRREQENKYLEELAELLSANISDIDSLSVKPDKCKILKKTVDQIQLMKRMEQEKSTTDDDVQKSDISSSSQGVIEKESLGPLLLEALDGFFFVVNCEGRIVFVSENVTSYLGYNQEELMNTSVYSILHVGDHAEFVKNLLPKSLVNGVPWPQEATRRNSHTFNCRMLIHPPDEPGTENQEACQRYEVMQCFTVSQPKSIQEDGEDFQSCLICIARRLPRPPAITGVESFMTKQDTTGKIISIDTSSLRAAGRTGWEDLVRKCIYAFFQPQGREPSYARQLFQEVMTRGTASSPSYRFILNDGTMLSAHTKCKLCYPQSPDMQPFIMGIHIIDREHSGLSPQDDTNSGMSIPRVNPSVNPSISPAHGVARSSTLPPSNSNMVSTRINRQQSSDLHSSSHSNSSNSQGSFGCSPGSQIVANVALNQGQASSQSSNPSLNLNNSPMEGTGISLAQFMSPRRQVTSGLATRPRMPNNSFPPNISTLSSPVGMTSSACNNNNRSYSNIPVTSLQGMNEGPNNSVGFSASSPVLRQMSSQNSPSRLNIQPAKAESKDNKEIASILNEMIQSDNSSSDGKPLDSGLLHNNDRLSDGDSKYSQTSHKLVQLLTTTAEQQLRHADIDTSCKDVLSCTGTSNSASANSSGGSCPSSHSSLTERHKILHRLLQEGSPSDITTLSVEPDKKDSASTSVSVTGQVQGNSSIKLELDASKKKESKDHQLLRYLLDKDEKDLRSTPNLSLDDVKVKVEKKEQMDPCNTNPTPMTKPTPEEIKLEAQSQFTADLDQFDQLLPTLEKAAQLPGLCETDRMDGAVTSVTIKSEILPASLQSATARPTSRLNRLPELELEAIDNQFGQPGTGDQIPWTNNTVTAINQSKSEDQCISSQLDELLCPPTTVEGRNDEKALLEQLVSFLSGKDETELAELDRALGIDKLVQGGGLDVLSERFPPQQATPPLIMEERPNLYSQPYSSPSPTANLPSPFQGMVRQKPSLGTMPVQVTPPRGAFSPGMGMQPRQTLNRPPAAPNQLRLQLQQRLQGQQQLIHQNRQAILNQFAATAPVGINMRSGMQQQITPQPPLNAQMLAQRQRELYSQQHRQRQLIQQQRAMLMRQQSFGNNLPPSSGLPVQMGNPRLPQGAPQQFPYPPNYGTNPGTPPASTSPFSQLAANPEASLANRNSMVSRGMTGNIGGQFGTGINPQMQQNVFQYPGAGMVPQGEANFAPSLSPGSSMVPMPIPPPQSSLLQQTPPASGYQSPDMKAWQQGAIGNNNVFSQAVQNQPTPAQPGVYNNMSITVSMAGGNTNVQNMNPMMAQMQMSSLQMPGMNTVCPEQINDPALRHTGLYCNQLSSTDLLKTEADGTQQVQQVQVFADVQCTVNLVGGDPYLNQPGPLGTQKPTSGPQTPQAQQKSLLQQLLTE
Chain of Lytic switch protein BZLF1 (Epstein-Barr virus (strain B95-8)) (P03206 whole entry, looked up): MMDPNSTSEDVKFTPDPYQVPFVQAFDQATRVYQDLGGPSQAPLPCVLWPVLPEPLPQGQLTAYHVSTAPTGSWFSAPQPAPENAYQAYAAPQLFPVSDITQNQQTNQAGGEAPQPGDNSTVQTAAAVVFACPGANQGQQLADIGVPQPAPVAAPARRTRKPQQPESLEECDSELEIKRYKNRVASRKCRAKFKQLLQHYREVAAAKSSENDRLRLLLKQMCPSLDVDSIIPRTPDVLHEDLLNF
Chain of Nuclear receptor coactivator 3 (Homo sapiens) (Q9Y6Q9 whole entry, looked up, the tested form may be a part): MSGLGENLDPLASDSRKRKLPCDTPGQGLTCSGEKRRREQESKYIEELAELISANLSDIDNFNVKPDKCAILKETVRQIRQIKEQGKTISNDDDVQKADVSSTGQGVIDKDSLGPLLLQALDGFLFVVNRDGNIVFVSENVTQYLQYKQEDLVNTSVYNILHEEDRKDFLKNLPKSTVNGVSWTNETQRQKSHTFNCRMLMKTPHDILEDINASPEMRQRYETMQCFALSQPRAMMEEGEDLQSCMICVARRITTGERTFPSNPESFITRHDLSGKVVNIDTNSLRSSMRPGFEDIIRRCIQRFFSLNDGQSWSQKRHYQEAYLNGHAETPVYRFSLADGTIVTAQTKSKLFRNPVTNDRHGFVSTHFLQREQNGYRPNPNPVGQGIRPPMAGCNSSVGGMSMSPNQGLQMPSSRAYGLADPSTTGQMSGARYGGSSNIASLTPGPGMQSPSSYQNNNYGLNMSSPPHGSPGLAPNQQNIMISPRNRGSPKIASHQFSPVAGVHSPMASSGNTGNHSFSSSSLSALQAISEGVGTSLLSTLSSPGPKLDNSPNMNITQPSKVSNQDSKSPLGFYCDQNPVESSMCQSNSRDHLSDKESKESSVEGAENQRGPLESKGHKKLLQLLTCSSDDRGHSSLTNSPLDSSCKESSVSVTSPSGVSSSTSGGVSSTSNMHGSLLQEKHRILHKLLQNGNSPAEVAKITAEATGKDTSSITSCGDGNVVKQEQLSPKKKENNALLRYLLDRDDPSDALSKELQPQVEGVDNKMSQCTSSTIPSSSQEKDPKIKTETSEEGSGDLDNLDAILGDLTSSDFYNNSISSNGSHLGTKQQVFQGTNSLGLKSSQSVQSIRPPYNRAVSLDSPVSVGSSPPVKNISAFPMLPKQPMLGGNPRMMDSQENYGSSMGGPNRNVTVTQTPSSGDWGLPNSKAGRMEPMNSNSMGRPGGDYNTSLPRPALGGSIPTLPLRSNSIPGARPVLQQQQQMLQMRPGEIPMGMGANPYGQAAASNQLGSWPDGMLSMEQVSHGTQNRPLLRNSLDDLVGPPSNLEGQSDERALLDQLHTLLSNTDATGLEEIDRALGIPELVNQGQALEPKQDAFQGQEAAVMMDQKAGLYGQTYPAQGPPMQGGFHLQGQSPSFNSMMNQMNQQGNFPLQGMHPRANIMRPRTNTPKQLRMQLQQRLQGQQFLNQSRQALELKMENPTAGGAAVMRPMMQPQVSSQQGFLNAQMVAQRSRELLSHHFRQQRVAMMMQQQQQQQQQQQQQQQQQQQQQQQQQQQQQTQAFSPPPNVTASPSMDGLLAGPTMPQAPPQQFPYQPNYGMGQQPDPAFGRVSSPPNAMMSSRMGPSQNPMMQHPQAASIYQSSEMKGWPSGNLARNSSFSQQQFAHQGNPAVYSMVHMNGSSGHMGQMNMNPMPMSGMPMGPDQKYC
Chain of (Lyso)-N-acylphosphatidylethanolamine lipase (Mus musculus) (Q8VD66 whole entry, looked up): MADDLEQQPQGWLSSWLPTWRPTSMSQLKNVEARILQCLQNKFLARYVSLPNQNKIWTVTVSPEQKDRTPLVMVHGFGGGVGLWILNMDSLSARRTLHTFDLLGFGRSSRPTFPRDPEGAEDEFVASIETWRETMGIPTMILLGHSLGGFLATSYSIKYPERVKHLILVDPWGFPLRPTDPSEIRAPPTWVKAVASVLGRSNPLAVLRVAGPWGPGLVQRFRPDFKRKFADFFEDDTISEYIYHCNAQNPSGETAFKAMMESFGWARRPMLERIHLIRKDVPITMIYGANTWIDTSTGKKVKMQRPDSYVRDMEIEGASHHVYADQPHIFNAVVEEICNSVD
Chain of Protein-arginine deiminase type-4 (Homo sapiens) (Q9UM07 whole entry, looked up): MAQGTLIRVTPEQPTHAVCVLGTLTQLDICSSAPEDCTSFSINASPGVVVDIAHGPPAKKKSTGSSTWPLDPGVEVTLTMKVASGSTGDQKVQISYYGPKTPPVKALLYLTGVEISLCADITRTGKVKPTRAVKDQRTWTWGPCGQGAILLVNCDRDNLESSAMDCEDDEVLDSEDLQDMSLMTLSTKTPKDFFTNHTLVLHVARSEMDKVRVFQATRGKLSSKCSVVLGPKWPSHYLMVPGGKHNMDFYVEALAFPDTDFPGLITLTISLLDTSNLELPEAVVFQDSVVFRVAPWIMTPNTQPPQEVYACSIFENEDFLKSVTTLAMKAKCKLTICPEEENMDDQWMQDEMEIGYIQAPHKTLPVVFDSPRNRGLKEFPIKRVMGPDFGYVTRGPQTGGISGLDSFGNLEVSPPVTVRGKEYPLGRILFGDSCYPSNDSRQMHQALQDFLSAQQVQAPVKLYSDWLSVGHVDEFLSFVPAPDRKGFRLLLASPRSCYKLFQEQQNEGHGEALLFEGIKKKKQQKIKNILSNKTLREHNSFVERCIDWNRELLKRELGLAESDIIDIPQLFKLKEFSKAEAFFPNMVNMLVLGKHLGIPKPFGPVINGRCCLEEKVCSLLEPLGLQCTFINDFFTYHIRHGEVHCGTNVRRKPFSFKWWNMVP

CN1C(=O)/C(=C/c2ccco2)SC1=Nc1cccc(C(=O)O)c1
inhibition [1]: 93% (active) | inhibition [2]: 125% (active) | inhibition [3]: -7.94% | inhibition [4]: 0.8%

C=CCOc1cccc(C2C(C(=O)c3ccc(C)o3)=C(O)C(=O)N2c2nnc(C)s2)c1 (stereo not drawn)
inhibition [1]: 70.1% (active) | inhibition [2]: 80.5% (active) | inhibition [5]: 6.36% | inhibition [6]: 5.97%

CCCN1CC=C2C(C#N)=C(N)C(C#N)(C#N)C(c3cc(OC)ccc3OC)C2C1 (stereo not drawn)
inhibition [1]: 35.6% (active) | inhibition [2]: 35.4%

Cc1ccc(C(=O)NC(=S)Nc2ccc(N3CCOCC3)cc2)cc1
inhibition [1]: 8.63% | inhibition [2]: 8.72%

COc1cc([C@H](Cc2ccccc2)NC(C)=O)oc(=O)c1
inhibition [1]: 37.8% (active) | inhibition [2]: 40.9% (active)

Cc1ccc(/C=C(\C#N)C(=O)Nc2cccc3ncccc23)o1
inhibition [1]: 23.1% | inhibition [2]: 43.1% (active)

O=C(O)c1ccccc1N=N/C(=N/Nc1cc(S(=O)(=O)O)ccc1O)c1ccccc1
inhibition [1]: 29.1% | inhibition [2]: 69.6% (active)

COCCN(CCOC)c1nc(N)c2c(N)nc3c(c2c1C#N)CC(=O)N3Cc1ccc(Cl)cc1
inhibition [1]: 9.48% | inhibition [2]: 4.93%

COC(=O)[C@H]1[C@H]2C[C@H]3c4[nH]c5ccccc5c4CCN3C[C@@H]2CC[C@@H]1O
inhibition [1]: 88.6% (active) | inhibition [2]: 112% (active) | inhibition [3]: 22.7% | inhibition [4]: -1.66%

Brc1ccc(C2=CC(c3ccco3)n3ncnc3N2)cc1 (stereo not drawn)
inhibition [1]: 52.9% (active) | inhibition [2]: 75.9% (active)

Cc1ccc(S(=O)(=O)C(C#N)c2nc3ccccc3nc2N2CCCC2)cc1C (stereo not drawn)
inhibition [1]: 74.9% (active) | inhibition [2]: 82.8% (active) | inhibition [7]: 26.5%

O=c1[nH]c(=S)[nH]c2[nH]c(=S)[nH]c12
inhibition [1]: 42.2% (active) | inhibition [2]: 98.7% (active)

COC(=O)c1sc(NC(=S)NC(=O)c2ccc(C)cc2)nc1C
inhibition [1]: 12.1% | inhibition [2]: 19.3%

COc1ccc(Cl)cc1NC(=O)CCS(=O)(=O)c1ccc(Br)cc1
inhibition [1]: 6.91% | inhibition [2]: 46.5% (active)

COc1ccc(C2C=C(c3ccc(Br)cc3)Nc3nc(NS(C)(=O)=O)nn32)cc1 (stereo not drawn)
inhibition [1]: 133% (active) | inhibition [2]: 167% (active)

COCCn1c(N)c(NCc2ccccc2)c(=O)[nH]c1=O
inhibition [1]: 37.1% (active) | inhibition [2]: 62.8% (active)

Cn1c2ccccc2c(=O)c2c(=O)n(Cc3ccco3)c(COc3ccccc3)nc21
inhibition [1]: 38.4% (active) | inhibition [2]: 60.8% (active)

O=C(C[n+]1cc(Br)cc2ccccc21)c1ccc(F)cc1
inhibition [1]: 23% | inhibition [2]: 22.2%

O=c1[nH]c2ccccc2n2c(-c3ccccc3)nnc12
inhibition [1]: 36.7% (active) | inhibition [2]: 34.5% | inhibition [7]: 23.1%

COC(=O)C[n+]1cccc2ccccc21
inhibition [1]: 142% (active) | inhibition [2]: 173% (active)

COc1ccc2[nH]c(C)c(CCN(Cc3cccs3)C(=S)Nc3ccccc3OC)c2c1
inhibition [1]: 14.6% | inhibition [2]: 12.4%

COc1ccc(Nc2cc(Cl)ccc2C(=O)O)cn1
inhibition [1]: 38.7% (active) | inhibition [2]: 53.5% (active)

COC/C=C/C1=CC2=CC(=O)C(C)(OC(=O)CCC(=O)OC)C(=O)C2=CO1 (stereo not drawn)
inhibition [1]: 43.5% (active) | inhibition [2]: 59.1% (active)

Oc1ccc2ccccc2c1N=Nc1nccs1
inhibition [1]: -28.4% | inhibition [2]: -52.8% | inhibition [7]: 24.3% | inhibition [8]: 52.2% (active) | inhibition [9]: 45.8% (active) | inhibition [10]: 46.5% (active) | inhibition [11]: 29.6% | inhibition [12]: 55.1% (active) | inhibition [13]: 64.9% (active)

C=CCNc1nnc(SCC(=O)N2CCCCC2)c2ccccc12
inhibition [1]: 55.6% (active) | inhibition [2]: 67.8% (active)

Cc1nnc(NC(=O)/C=C/c2ccco2)s1
inhibition [1]: 11.6% | inhibition [2]: 16.8%

Cc1ccc(NC(=O)c2cc(-c3ccc(C)o3)nc3ccccc23)nc1
inhibition [1]: 12.4% | inhibition [2]: 41.7% (active)

CN1c2ccc(C=O)c3c(C=O)ccc(c23)N(C)C1(C)C
inhibition [1]: 126% (active) | inhibition [2]: 151% (active) | inhibition [7]: 63.5% (active) | inhibition [14]: 18.5% (active) | inhibition [8]: 46.9% (active) | inhibition [9]: 27.9% | inhibition [10]: 9.96% | inhibition [11]: 13.7% | inhibition [12]: 16.3% | inhibition [15]: 15.3% | inhibition [16]: 10.7% | inhibition [13]: 20.4%

Fc1ccc(CNc2nc3ccccc3n3nnnc23)cc1
inhibition [1]: 36.6% (active) | inhibition [2]: 41.3% (active)
